KB-V1 MDR tox: kills drug-selected multidrug resistant KB-V1 cells; AID 1347076; hit rate 3.4% among 400,000; KB-V1 MDR cells viability, CellTiter-Glo, 72 h; Potency, µM (top dose mostly 46.1 µM), most hits filed as cytotoxic; also: potency is read from the fitted curve at half-maximal effect; % is scaled to controls: 0 for no effect and ±100 for the full control effect; nearly all actives have a fitted effect of over 60% in size
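KB-V1 cells (P-gp-expressing MDR subline of KB-3-1) in phenol-red-free DMEM with 10% FBS were exposed to library compounds over a concentration series for 72 h at 37 degrees C. Viability read by CellTiter-Glo luminescence; concentration-effect curves fitted after normalization.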
D3 ag: activates the human D3 dopamine receptor; max activation, %; hit rate 0.58% among 410,000; P35462; D3R DiscoveRx beta-arrestin cells, luminescence, 90 min; in the data active = max activation above about 30%; also: 0% is about no effect
Target sequence (P35462 whole entry, looked up): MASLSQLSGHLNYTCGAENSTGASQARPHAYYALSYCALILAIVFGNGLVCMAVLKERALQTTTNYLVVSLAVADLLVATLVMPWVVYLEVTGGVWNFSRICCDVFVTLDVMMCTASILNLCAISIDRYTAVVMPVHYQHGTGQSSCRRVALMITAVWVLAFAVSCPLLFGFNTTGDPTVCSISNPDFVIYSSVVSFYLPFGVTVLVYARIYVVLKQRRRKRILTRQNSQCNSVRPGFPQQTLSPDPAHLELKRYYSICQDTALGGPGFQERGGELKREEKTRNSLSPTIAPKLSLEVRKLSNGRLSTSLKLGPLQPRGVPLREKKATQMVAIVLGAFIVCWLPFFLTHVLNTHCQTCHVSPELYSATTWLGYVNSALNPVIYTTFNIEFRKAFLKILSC
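Agonist mode: compounds and dopamine controls were applied to plated cells for 90 min at 37 degrees C after an overnight attachment at 1500 cells/well. Luminescent read-out followed 30 - 60 minutes at room temperature with DiscoveRx detection reagent.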
KB-3-1 cytotox: kills parental KB-3-1 adenocarcinoma cells. Potency, µM (top dose mostly 46.1 µM), hits mostly cytotoxic. AID 1347075. KB-3-1 viability, CellTiter-Glo ATP luminescence, 72 h. hit rate 1.4% among 400,000; also: potency is read from the fitted curve at half-maximal effect; % is scaled to controls: 0 for no effect and ±100 for the full control effect; nearly all actives have a fitted effect of over 60% in size
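Luminescent ATP read-out (CellTiter-Glo) measures survival of drug-naive KB-3-1 cells after 72 h compound exposure at 37 °C. Titration series was screened from lowest to highest concentration, with DMSO vehicle plates as background controls.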
MCF10A rerep: inducers of DNA re-replication in MCF 10A breast cells | MCF 10A DNA re-replication, Hoechst nuclear intensity, 48 h | Potency, µM (series often up to 46.1 µM), for inactives: at the highest dose activity, positive = re-replication, most hits filed as activators | hit rate 2.9% among 350,000 | AID 624296; also: potency is read from the fitted curve at half-maximal effect; % of control where 0% means no effect; nearly all actives have a fitted effect of over 50% in size
SW480 rerep: inducers of DNA re-replication in SW480 colon cancer cells; hit rate 1.8% among 340,000; SW480 DNA re-replication, Hoechst DNA content imaging, 48 h; Potency, µM (series often up to 46.1 µM), inactives show top-dose re-replication activation, actives largely listed as activators; also: potency is read from the fitted curve at half-maximal effect; % of control where 0% means no effect; nearly all actives have a fitted effect of over 55% in size
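Per well, 250 cells were exposed to pinned compound for 48 hr. Nuclear DNA was visualised with Hoechst (40 min, 37 C) and total object intensity recorded by fluorescence scanning.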
D3 antag: blocks the human D3 dopamine receptor. P35462. D3R cells, DiscoveRx beta-arrestin luminescence, antagonist mode; active compounds read low. AID 652054. hit rate 2.5% among 360,000. max response, negative = inhibition, %; in the data active = max response below about -50%; inconclusive = no clear call, values can overlap the other calls; also: % is scaled to controls: 0 for no effect and ±100 for the full control effect
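Cells plated overnight at 1500 cells/well, then exposed to library compounds with dopamine controls for 90 minutes at 37 degrees C. DiscoveRx reagent added for 30–60 minutes at room temperature; luminescence read, quantitative HTS format.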
An asterisk follows results filed as active; i = inactive; ? = inconclusive; nt = no result given; ! = a repeat was not active; [ ] = dose if it differs, or a comment. Most compounds without a hit are left out; they make up all but 8.9% or so of the library. Unless noted, calls follow the shape of the dose curve; as a rule, active = well fitted curve in the direction sought with a large enough effect; inconclusive = small, poorly fitted or top-dose-only effect, or another doubt; inactive = no such curve, though single readings can be large; an effect the other way counts as inactive or inconclusive.

SMILES	KB-V1 MDR tox	D3 ag	KB-3-1 cytotox	MCF10A rerep	SW480 rerep	D3 antag
C(=Nc1cccnc1)c1ccc2ccccc2n1	i	nt	i	nt	nt	nt
Clc1ccc(OCCCCN2CCc3ccccc3C2)cc1	i	-9	i	?	-7%	-114*
Cc1cccc(NC(=O)N2CCN3CCCCC3C2)c1C (configuration not stated)	nt	4	nt	nt	nt	nt
Cc1cc(C)c2c(-n3cccc3)c(C(=O)O)sc2n1	i	3	i	1%	0%	-7
CC(=O)N[C@H]1[C@H](O[C@@H]2c3ccc(c(Cl)c3)Oc3cc4cc(c3O[C@@H]3O[C@H](CO)[C@@H](O)[C@H](O)C3C)Oc3ccc(cc3Cl)C[C@H]3NC(=O)[C@@H](N)c5ccc(O)c(c5)Oc5cc(O)cc(c5)[C@H](NC3=O)C(=O)N[C@H]4C(=O)N[C@H]3C(=O)N[C@@H]2C(=O)N[C@@H](C(=O)O)c2cc(O)cc(O[C@H]4O[C@H](CO)[C@@H](O)C(O)[C@@H]4O)c2-c2cc3ccc2O)O[C@H](CO)[C@@H](O)[C@@H]1O (some centres not stated)	nt	nt	nt	2%[20.6 µM]	-1%[20.6 µM]	nt
CCN(CC)CCN(C(=O)c1ccc2c(c1)CCCC2)c1nc2ccc(F)cc2s1	i	-4	i	8%	-7%	-19
Cc1ccc(S(=O)(=O)N2CCN(Cc3ccc4c(c3)OCO4)CC2)cc1	i	-31	i	nt	nt	nt
CC1=C(C(=O)Nc2nc3ccccc3s2)C(c2ccco2)C(C#N)=C(SCC(=O)NC2CCCCC2)N1 (configuration not stated)	i	-1	i	15µM*	18µM*	7
CCCOc1ncnc2c1[nH]c1ccc(OC)cc12	15µM*	13	?	8%	20%	34
CN1[C@@H]2CCC[C@H]1CC(NC(=O)c1nn(C)c3ccccc13)C2 (some centres not stated)	i	-5	i	8%	16%	30
O=C1OCCN1C(=O)[C@H]1[C@H](c2ccccc2)C(c2ccccc2)=NN1c1ccc(Br)cc1	i	2	i	?	18µM*	0
OC(CC#CCN1CCCCC1)(c1ccccc1)c1ccccc1	i	-36	i	12%	-1%[9.22 µM]	-52*
Nc1cc2c(cc1C(=O)c1ccccc1)OCCO2	i	-1	i	16%	8%	-60*
CCc1cccc(C)c1NC(=O)COC(=O)c1c2c(nc3ccccc13)/C(=C\c1cccs1)CCC2	15µM*	5	i	10µM*	18µM*	-8
CSc1ccc(CN2CCC(C)(Oc3ccc(F)cc3)C2)cc1 (configuration not stated)	i	-11	i	nt	nt	-112*
CC1(C)Oc2ccc3ccc(=O)oc3c2/C(=C/NC2CCCCC2)C1=O	?	0	i	15µM*	?	8
COc1ccccc1-c1sc2ccccc2c1-c1ccc(OCCN2CCOCC2)cc1	i	-4	i	28%	24%	-13
COc1ccccc1CNC(=O)Cc1csc2nc(-c3ccc(Cl)cc3)cn12	i	1	i	nt	nt	nt
O=C(O)CCN1CCc2ccccc2C1c1ccncc1 (configuration not stated)	i	-4	i	-8%	-11%	-58*
O=C(c1ccc(-c2ccc([N+](=O)[O-])cc2)o1)N1CCCCCCC1	i	-1	?	12µM*	9%	-26
COc1ccc2[nH]cc(CCNC(=O)Nc3cc(C)cc(C)c3)c2c1	i	-1	i	nt	nt	nt
COc1ccc(C(=O)NC(=S)NNC(=O)c2cnccn2)cc1	i	0	?	6.5µM*	1%	1
COCCNc1ccc(-c2nc(-c3ccncc3)no2)cc1[N+](=O)[O-]	i	-4	i	nt	nt	nt
CSc1ncc(C(=O)Nc2ccccc2C(=O)c2ccccc2)c(C)n1	i	7	i	nt	nt	nt
CCc1ccc(NC(=O)CN(c2ccccc2)S(=O)(=O)N(C)C)cc1	i	-4	i	-1%	1%	-6
SMILES	KB-V1 MDR tox	D3 ag	KB-3-1 cytotox	MCF10A rerep	SW480 rerep	D3 antag
Cc1cc(N2CCN(S(=O)(=O)c3ccc(Cl)cc3)CC2)c2ccccc2n1	18µM*	3	?	-6%	-8%	-14
COc1ccc(COC(=O)C2CCN(C(=O)c3ccc(Cl)cc3)CC2)cc1F	i	-5	?	15µM*	2%	0
Cc1cc(C)c2c(-n3cccc3)c(C(=O)NNS(=O)(=O)c3ccccc3)sc2n1	i	-2	i	5%	-3%	-55*
CCc1ccc(NC(=O)[C@@H](NC(=O)[C@@H]2Cc3ccccc3CN2)C(C)CC)cc1 (some centres not stated)	?	-14	i	1%	1%	?
Cc1csc(=O)n1CC(=O)Nc1ccc(Cl)c(Cl)c1	i	-4	i	6%	-8%	-16
CCCCCCCCCCCCCCCC(=O)OC[C@@H](O)[C@H]1OC[C@H](O)[C@H]1O	nt	-11	nt	nt	nt	nt
Cc1ccc(S(=O)(=O)C(CNC(=O)C(=O)NCCc2ccccc2)c2cccs2)cc1 (configuration not stated)	i	-4	i	nt	nt	nt
Cc1cc(Nc2nc3ccccc3nc2Cl)n(-c2ccccc2)n1	13µM*	-8	?	13µM*	?	-13
CN1CCc2c(sc(/N=C/c3c[nH]c4ccccc34)c2C(N)=O)C1	i	-21	i	12%	-2%	-52*
O=C(O)c1cccc(NC(=O)C23CC4CC(C2)CC(n2cnc(Cl)n2)(C4)C3)c1	?	1	i	1%	-4%	7
O=C1NC[C@H](CCCCN2CCN(Cc3ccccc3)C(=O)C2=O)N(CC2CCCCC2)C1=O	i	-12	i	nt	nt	-20
CCOC(=O)COc1cccc2c(=O)n(CC(=O)NCc3ccc4c(c3)OCO4)ccc12	i	-7	?	?	7.3µM*	-10
N#CC1c2ccccc2C=CN1C(=O)N(c1ccccc1)c1ccccc1 (configuration not stated)	21µM*	-5	?	3.3µM*	?	?
O=C(Nc1ccc(Cl)c(NC(=O)c2cccs2)c1)c1ccco1	i	-8	i	17%	3%	-26
CCN(C(=O)COC(=O)c1c2c(nc3ccccc13)/C(=C/c1ccccc1)CC(C)C2)C1CCS(=O)(=O)C1 (configuration not stated)	?	-5	?	?	7.3µM*	16
Cn1cc(C(=O)NCc2ccc(Cl)cc2)c(=O)c2cc(S(=O)(=O)N3CCCCCC3)ccc21	i	9	i	nt	nt	nt
CN(CC(=O)Nc1ccncc1)S(=O)(=O)c1ccc(Br)cc1	21µM*	-9	i	25%	?	28
O=C(CN1CCCC1)NC(c1ccccc1)c1ccccc1	i	-5	i	-2%	-16%	-8

High-throughput results as filed in PubChem.
